Results on 35 molecules are retold here after PubChem BioAssay.

Active and inactive are the calls of the source.
Also: test concentration not given here.

One assay can be described thus: JC-1 mitochondrial signal, unstimulated HepG2 cells – cell-based, JC-1 fluorescence, 24 h, 100 nL compound, profiling panel (AID 1167). The following applies: HepG2 mitochondrial potential, higher = more signal.
Molecule `C=C(CCCC)/C(=C/C[C@@H](OC(=O)c1ccncc1)c1cccc(OCCO)c1)c1cnc2ccccc2c1` returned a z-score of 1.99. For `CC(=O)n1cc(C(O)C2C=CC3C(=O)N(c4ccccc4)C(=O)C3N2Nc2ccccc2)c2ccccc21` (configuration not stated), the z-score was -2.16. The same measure, in the same setting: next, `C=CCN1C(=O)[C@]2(CC=C)N=C(c3ccc(OCCCO)cc3)O[C@@H]2c2ccccc21`: -1.12; `CCOC(=O)C[C@H]1[C@H](OC(=O)Cc2ccc3c(c2)OCO3)[C@@H](NC(=O)C2CCCCC2)c2cc(OCCCO)ccc2N1C(=O)c1ccc2ccccc2n1`: -2.42; `O=C1O[C@@H](c2ccccc2)[C@@H](c2ccccc2)N2[C@@H](c3ccccc3OCCO)[C@]3(C(=O)Nc4ccc(C#CC5=CCCCC5)cc43)[C@@H](C(=O)NC[C@H](O)c3ccccc3)[C@H]12`: -2.4.

`O=C1OCC=C[C@H]2OC34C=CCN(Cn5nnc6ccccc65)C(=O)[C@H]3N(CCCCCCO)C(=O)[C@@H]4[C@@H]12` (some centres not stated) returned a z-score of -0.688. The same measure, in the same setting: next, `COCCCNC(=O)[C@]1(Cc2ccccc2N=[N+]=[N-])N=C(c2ccc(OCCCO)cc2)O[C@@H]1c1ccccc1N=[N+]=[N-]`: -0.892. The same measure, in the same setting: next, `CC(C)c1ccc(NN2C(C(O)c3ccco3)C=CC3C(=O)N(c4ccccc4)C(=O)C32)cc1` (configuration not stated): -1.14.

For the molecule `Cc1ccc(S[C@]2(C(=O)NCC(C)C)CC(=O)N(Cc3ccccc3Cl)[C@@H]2c2ccc(CO)cc2I)cc1`, the z-score is -0.0983.

`C=CCC(OC(C)=O)[C@@H]1[C@@H](N(Cc2ccc(-c3ccccc3)cc2)C(=O)c2cccc3ccccc23)c2cc(OCCCO)ccc2N1C(=O)Cc1ccc2ccccc2c1` (some centres not stated) returned a z-score of 1.47.

`CC=CC(O)C1C=CC2C(=O)N(C)C(=O)C2N1Nc1ccc([N+](=O)[O-])cc1[N+](=O)[O-]` (configuration not stated) came in with a z-score of -0.744. Same read-out and setting: next, `CC(C)(C)OC(=O)CC[C@]1(C(=O)NCCN2CCOCC2)N=C(c2ccc(OCCCO)cc2)O[C@H]1c1ccccc1`: -0.342; `CCCCC(=C=CC[C@@H](O)c1ccc(OCCO)cc1)C[C@@H](O)COCc1ccccc1`: 0.605. Same read-out and setting: next, `COC(=O)[C@H](Cc1ccccc1)N1CC(/C=C/C2CC2)=C[C@@H]1[C@@H](O)Cc1ccccc1`: -0.0594. Still for that read-out and setting: next, `COCCOC(=O)N1C(=O)[C@@]2(c3cc(C#CCC(C(=O)OC)C(=O)OC)ccc31)[C@H](c1ccc(OCCO)cc1)N1[C@H](c3ccccc3)[C@H](c3ccccc3)OC(=O)[C@H]1[C@@H]2C(=O)N1CCN(c2ncccn2)CC1`: -0.49; `CN(C)C(=O)[C@]1(CCC(=O)OC(C)(C)C)N=C(c2ccc(OCCCO)cc2)O[C@@H]1c1ccccc1`: 0.101; `COCCOC(=O)N1C(=O)[C@@]2(c3cc(C#CC4(O)CCCCCC4)ccc31)[C@H](C(N)=O)[C@H]1C(=O)O[C@H](c3ccccc3)[C@H](c3ccccc3)N1[C@@H]2c1ccccc1OCCO`: -2.32. In the case of `CC(CO)N1C(=O)[C@@H]2C3C(=O)OCCC/C=C\[C@H]3OC23C=CCN(Cn2nnc4ccccc42)C(=O)[C@@H]13` (some centres not stated), the z-score came out at 0.567.

In turn, `COC(=O)[C@@]1(Cc2ccc(OC)cc2)[C@H]2c3cc(C(=O)N(C)C)n(CCc4c[nH]c5ccc(O)cc45)c3C[C@H]2CN1C(=O)c1ccccc1` displayed a z-score of 0.941. On the same count and under the same terms, next, `O=c1cccc(-c2cccc(Cl)c2)o1`: -0.687; `O=C1O[C@H](c2ccccc2)[C@H](c2ccccc2)N2[C@H]1[C@@H](C(=O)O)[C@]1(C(=O)Nc3ccccc31)[C@H]2c1ccc(O)cc1`: -1.33; `COCCOC(=O)N1C(=O)[C@@]2(c3ccccc31)[C@H](C(=O)N1CCN(c3ncccn3)CC1)[C@H]1C(=O)O[C@H](c3ccccc3)[C@H](c3ccccc3)N1[C@@H]2c1ccc(OCCO)cc1`: 1.38. Same read-out and setting: in the case of `CCOC(=O)C1=C[C@@H](c2ccccc2)N(S(=O)(=O)c2ccc(C)cc2)[C@H]1c1cccc(Cl)c1` it was 2.04.

Take `O=C1c2ccccc2[C@](Cc2ccccc2I)(C(=O)NCCN2CCOCC2)[C@H](c2ccc(CO)cc2)N1Cc1ccccc1`: the z-score turned out to be 0.642. On the same count and under the same terms, next, `O=C(O)[C@H]1C[C@H]2C(=O)N3CCC[C@H]3C(=O)N2[C@H]1c1cccc(OCCO)c1`: 1.96.

Another assay in a line: JC-1 mitochondrial signal, unstimulated adipocytes – cell-based, JC-1 fluorescence, 3T3-L1 adipocytes, 24 h, 100 nL compound, profiling panel (AID 1168). To be noted: JC-1 mitochondrial fluorescence, higher = more signal, called active from +8 up or from −8 down.
For `O=C1C[C@]2(c3ccc([N+](=O)[O-])cc3)C(=O)N(Cc3ccccc3)c3cc(CO)ccc3[C@H]2N1CC12CC3CC(CC(C3)C1)C2`, the z-score was 0.286 (inactive).

Regarding `Cc1c(NC(=O)/C(C#N)=C/C=C/c2ccc(N(C)C)cc2)c(=O)n(-c2ccccc2)n1C`, the z-score is 2.26 (inactive). With `COCCOC(=O)N1C(=O)[C@@]2(c3ccccc31)[C@H](c1ccc(OCCO)cc1)N1[C@H](c3ccccc3)[C@H](c3ccccc3)OC(=O)[C@H]1[C@@H]2C(=O)Nc1nc2ccccc2s1`, the z-score is 0.576 (inactive). In the case of `COCCCNC(=O)[C@@]1(Sc2ccc(C)cc2)CC(=O)N(Cc2cc(C(F)(F)F)cc(C(F)(F)F)c2)[C@@H]1c1ccc(CO)cc1`, the z-score is 0.895 (inactive). On the same count and under the same terms, next, `CCCC[C@@H]1C[C@H]1[C@@H](NC(=O)c1ccccc1)c1ccc(Cl)cc1`: -1.6 (inactive); `CC(C)C(CO)N1C(=O)[C@]2(C)C3C(=O)OCCC/C=C\[C@H]3OC23C=CCN(c2ccc(Cl)cc2)C(=O)[C@@H]13` (some centres not stated): -0.52 (inactive); `COC(=O)[C@@]1(Cc2ccc(OC)cc2)[C@H]2c3cc(C(=O)N4CCCC4)n(CCc4cc5ccccc5[nH]4)c3C[C@H]2CN1C(=O)c1ccccc1`: -0.538 (inactive). Consider `CCCC[C@@H]1C[C@H]1[C@@H](NC(=O)c1cccnc1)c1ccc(-c2ccccc2)cc1`, for which the z-score was -1.18 (inactive). Regarding `[N-]=[N+]=Nc1ccccc1[C@@H]1OC(c2ccc(OCCCO)cc2)=N[C@]1(CCS(=O)(=O)c1ccccc1)C(=O)NCCN1CCOCC1`, the z-score was -0.783 (inactive).

For `C[C@@H](OCc1ccccc1)C1NC(=O)[C@@]23C(=O)N[C@@H](Cc4ccccc4)C2[C@H](C)[C@@]2(C)O[C@H]2C3/C=C/C/C=C\CNC(=O)CNC1=O` (some centres not stated), the z-score was -0.475 (inactive).

On to `C=C(CCCC)/C(=C/C[C@@H](OC(=O)c1ccncc1)c1cccc(OCCO)c1)c1cnc2ccccc2c1`, for which the z-score was -0.891 (inactive). Still for that read-out and setting: next, `CC(=O)n1cc(C(O)C2C=CC3C(=O)N(c4ccccc4)C(=O)C3N2Nc2ccccc2)c2ccccc21` (configuration not stated): -0.349 (inactive).

Turning to `C=CCN1C(=O)[C@]2(CC=C)N=C(c3ccc(OCCCO)cc3)O[C@@H]2c2ccccc21`, the z-score is 2.63 (inactive). Still for that read-out and setting: in the case of `CCOC(=O)C[C@H]1[C@H](OC(=O)Cc2ccc3c(c2)OCO3)[C@@H](NC(=O)C2CCCCC2)c2cc(OCCCO)ccc2N1C(=O)c1ccc2ccccc2n1` it was 0.436 (inactive); in that of `O=C1O[C@@H](c2ccccc2)[C@@H](c2ccccc2)N2[C@@H](c3ccccc3OCCO)[C@]3(C(=O)Nc4ccc(C#CC5=CCCCC5)cc43)[C@@H](C(=O)NC[C@H](O)c3ccccc3)[C@H]12`, 2.81 (inactive); in that of `O=C1OCC=C[C@H]2OC34C=CCN(Cn5nnc6ccccc65)C(=O)[C@H]3N(CCCCCCO)C(=O)[C@@H]4[C@@H]12` (some centres not stated), -0.0324 (inactive).

For the molecule `COCCCNC(=O)[C@]1(Cc2ccccc2N=[N+]=[N-])N=C(c2ccc(OCCCO)cc2)O[C@@H]1c1ccccc1N=[N+]=[N-]`, the z-score was 1.03 (inactive). Same read-out and setting: in the case of `CC(C)c1ccc(NN2C(C(O)c3ccco3)C=CC3C(=O)N(c4ccccc4)C(=O)C32)cc1` (configuration not stated) it was -0.473 (inactive). On the same count and under the same terms, next, `Cc1ccc(S[C@]2(C(=O)NCC(C)C)CC(=O)N(Cc3ccccc3Cl)[C@@H]2c2ccc(CO)cc2I)cc1`: -0.559 (inactive); `C=CCC(OC(C)=O)[C@@H]1[C@@H](N(Cc2ccc(-c3ccccc3)cc2)C(=O)c2cccc3ccccc23)c2cc(OCCCO)ccc2N1C(=O)Cc1ccc2ccccc2c1` (some centres not stated): -1.43 (inactive); `CC=CC(O)C1C=CC2C(=O)N(C)C(=O)C2N1Nc1ccc([N+](=O)[O-])cc1[N+](=O)[O-]` (configuration not stated): -0.453 (inactive). Turning to `CC(C)(C)OC(=O)CC[C@]1(C(=O)NCCN2CCOCC2)N=C(c2ccc(OCCCO)cc2)O[C@H]1c1ccccc1`, the z-score is 0.134 (inactive). Still for that read-out and setting: next, `CCCCC(=C=CC[C@@H](O)c1ccc(OCCO)cc1)C[C@@H](O)COCc1ccccc1`: -0.0104 (inactive); `COC(=O)[C@H](Cc1ccccc1)N1CC(/C=C/C2CC2)=C[C@@H]1[C@@H](O)Cc1ccccc1`: 0.427 (inactive); `COCCOC(=O)N1C(=O)[C@@]2(c3cc(C#CCC(C(=O)OC)C(=O)OC)ccc31)[C@H](c1ccc(OCCO)cc1)N1[C@H](c3ccccc3)[C@H](c3ccccc3)OC(=O)[C@H]1[C@@H]2C(=O)N1CCN(c2ncccn2)CC1`: 0.436 (inactive). `CN(C)C(=O)[C@]1(CCC(=O)OC(C)(C)C)N=C(c2ccc(OCCCO)cc2)O[C@@H]1c1ccccc1`: the z-score was 0.756 (inactive). As to `COCCOC(=O)N1C(=O)[C@@]2(c3cc(C#CC4(O)CCCCCC4)ccc31)[C@H](C(N)=O)[C@H]1C(=O)O[C@H](c3ccccc3)[C@H](c3ccccc3)N1[C@@H]2c1ccccc1OCCO`, the z-score was 1.57 (inactive). Turning to `CC(CO)N1C(=O)[C@@H]2C3C(=O)OCCC/C=C\[C@H]3OC23C=CCN(Cn2nnc4ccccc42)C(=O)[C@@H]13` (some centres not stated), the z-score is 0.425 (inactive).

As to `COC(=O)[C@@]1(Cc2ccc(OC)cc2)[C@H]2c3cc(C(=O)N(C)C)n(CCc4c[nH]c5ccc(O)cc45)c3C[C@H]2CN1C(=O)c1ccccc1`, the z-score is -0.966 (inactive). On the same count and under the same terms, next, `O=c1cccc(-c2cccc(Cl)c2)o1`: 0.308 (inactive); `O=C1O[C@H](c2ccccc2)[C@H](c2ccccc2)N2[C@H]1[C@@H](C(=O)O)[C@]1(C(=O)Nc3ccccc31)[C@H]2c1ccc(O)cc1`: -1.43 (inactive); `COCCOC(=O)N1C(=O)[C@@]2(c3ccccc31)[C@H](C(=O)N1CCN(c3ncccn3)CC1)[C@H]1C(=O)O[C@H](c3ccccc3)[C@H](c3ccccc3)N1[C@@H]2c1ccc(OCCO)cc1`: 0.865 (inactive).
